In the library only some 4.4% were active in any assay of this set; here they are far more common.
tim10-1 inh: tim10-1 yeast growth inhibition. S. cerevisiae tim10-1 ts strain growth, BacTiter-Glo, 24 h. inhibition, % at 20 µM. 330,000 compounds, 2.2% hits;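 active = inhibition of at least 40%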;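 note: mutant grown at 25 °C; 0% = DMSO wells with yeast and 100% = wells holding no yeast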
tim23-1 inh: growth inhibitors of tim23-1 mutant yeast; S. cerevisiae tim23-1 growth, BacTiter-Glo luminescence, 24 h; inhibition, % at 20 µM; 330,000 compounds, 1.3% hits; AID 463212;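 active = growth inhibition of the mutant yeast at or above 50%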;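 note: temperature-sensitive mutant grown at 25 °C; plate controls were DMSO-treated mutant yeast for no effect and medium wells lacking yeast for full effect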
SKKanGAS inh: SKKanGAS growth inhibition. 300,000 compounds, 1.3% hits. S. pyogenes SKKanGAS, kanamycin growth, BacTiter-Glo, 6 h. inhibition, % at 7.5 µM;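 active = mean replicate score, as percent of positive control median, at least 50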;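 note: strain carries kanamycin resistance gene driven by streptokinase promoter and grows in 40 µg/ml kanamycin; loss of luminescence reflects streptokinase promoter inhibition or plain growth inhibition; 0% = median of DMSO wells and 100% = positive control at its reference dose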
PfHsp90 set2: growth inhibition of yeast expressing Plasmodium Hsp90. inhibition, % at 9.4 µM. AID 504621. S. cerevisiae expressing PfHsp90, BacTiter-Glo ATP, 48 h; yeast lacking PDR1 and PDR3 efflux regulators. 310,000 compounds, 0.32% hits;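 active = every replicate shows inhibition above about 80%, whatever the replicate mean, limit read from the data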;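 note: 0% = DMSO neutral controls and 100% = 20 µM radicicol positive controls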
TIM10 inh: inhibits growth of TIM10 yeast strain. inhibition, % at 10 µM. AID 463195. S. cerevisiae TIM10 strain growth, BacTiter-Glo luminescence, 24 h. 330,000 compounds, 1.4% hits;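 active = inhibition of 40% or more at the single tested concentration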;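 note: wild-type TIM10 isogenic control strain grown at permissive 25 °C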
The depositor's hits bear a star; x = not tested or not shown; + = active, no number; ! = not active in a repeat.

SMILES | tim10-1 inh | tim23-1 inh | SKKanGAS inh | PfHsp90 set2 | TIM10 inh
CC(C)C[C@@H](CN)NC(=O)c1nc[nH]c1C(=O)N[C@@H](C)C(=O)CNC[C@H](CC(C)C)NC(=O)c1nc[nH]c1C(=O)N[C@@H](Cc1ccccc1)C(=O)O | x | x | x | -7 | x
C=CCOc1ccc(C=CC(=O)c2c(O)c(OC)c(OC)c(OC)c2OC)cc1 | x | x | x | 43 | x
Cc1cccc(C(=O)OCC(=O)Nc2nnc(-c3ccccc3)o2)c1O | 0 | 9 | 98* | x | -14
CN1C(=O)OC(C)(C)C1=O | 15 | 5 | 0 | 22 | 2
COc1ccc(-c2oc3ccccc3c2C#Cc2cncn2C)cc1 | 20 | 31 | x | -14 | 23
Cc1cccc(C(=O)Nc2nnc(S(=O)(=O)N3CCC(C)CC3)s2)c1 | 35 | 30 | 43 | -9 | 10
CC(C)CN(C(=O)CN(C)C(=O)c1ccco1)c1c(N)n(CC(C)C)c(=O)[nH]c1=O | -16 | -16 | -5 | 6 | -12
CCN(CC)c1ccc(/C=N/NC(=O)CNC(=O)C2COc3ccccc3O2)c(O)c1 (centres undefined) | 6 | 40 | 59* | x | -14
CCc1sc(C(=O)Nc2nc(-c3ccccn3)cs2)cc1C | 10 | 25 | x | 107* | 12
CC(NC(=S)NC1CCCCC1)c1ccc(C(C)(C)C)cc1 (centres undefined) | 35 | 33 | 56* | -31 | 16
NC(=S)N/N=C/c1coc2c(ccc3ccccc32)c1=O | x | x | 1 | -42 | x
CCOc1cc(/C=N/Nc2cccc(C(=O)O)c2)ccc1OC(=O)c1ccccc1 | 29 | 19 | 50* | -1 | 20
Cc1ccc(OCCSc2nc(NC(C)C)nc(NC(C)C)n2)cc1 | 13 | 24 | 72* | 8 | 17
COc1ccccc1OC(=O)CCN1c2ccccc2Sc2ccccc21 | 17 | 25 | 3 | -4 | 10
Cc1[nH]c2ccccc2c1C(c1ccccn1)c1c(C)[nH]c2ccccc12 | 14 | 2 | 72* | -12 | 6
C[C@H](NC(=O)c1nc[nH]c1C(=O)N[C@@H](Cc1ccccc1)C(=O)OC(C)(C)C)C(=O)OC(C)(C)C | 20 | 19 | 7 | -20 | 7
Cc1nn(Cc2ccccc2Cl)c2sc(C(=O)Nc3ccccc3N3CCOCC3)cc12 | 18 | 4 | 60* | 6 | 22
COc1cccc(/C=C/C(=O)OCC(=O)Nc2nnc(-c3ccccc3)o2)c1 | 10 | 2 | 63* | x | -7
CC(C)(C)c1nnc(NS(=O)(=O)c2cc(Cl)ccc2Cl)s1 | -12 | -2 | 25 | -9 | 0
CC(=O)Nc1ccc(C(=O)COC(=O)c2cccs2)c(F)c1 | -18 | 8 | x | -41 | -8
CC(OC(=O)Cc1n[nH]c(=O)c2ccccc12)C(=O)Nc1ccc(Cl)cn1 (centres undefined) | 10 | 32 | 68* | 11 | -6
CC(=O)Nc1ccc(S(=O)(=O)N(C)Cc2cnn(C)c2)cc1 | 9 | 4 | -1 | -17 | 7
Cc1cccc(C(=O)NC(=S)NNC(=O)COc2c(C)cccc2C)c1 | -1 | -22 | 107* | -7 | 6
Cc1c(C(=O)Nc2ccc(Oc3ccccc3)cc2)sc2nc3n(c(=O)c12)CCC3 | 20 | 9 | 56* | -10 | 9
Cc1ccc2c(c1)c(C)c(C)n2CC(O)Cn1nc(C)c(Br)c1C (centres undefined) | 25 | 15 | 59* | 3 | 25
SMILES | tim10-1 inh | tim23-1 inh | SKKanGAS inh | PfHsp90 set2 | TIM10 inh
COc1ccc(/C=C2/CCC(CN3CCOCC3)C2=O)cc1 (centres undefined) | x | x | x | 146* | x
O=C(O)c1cc(-c2ccc(-c3c(-c4ccc5c(c4)OCO5)noc3-c3ccsc3)cc2)nc2ccccc12 | x | x | 94* | -6 | x
CC1CCCC(NC(=O)COC(=O)c2n[nH]c3ccccc23)C1C (centres undefined) | 6 | 11 | x | 2 | -6
O=C(NCc1ccncc1)c1cn(-c2ccccc2)nc1-c1cccnc1 | 14 | -5 | 1 | -6 | 18
C/C(=N/NC(=O)CNC(=O)C(c1ccccc1)c1ccccc1)c1ccco1 | -12 | -24 | 55* | 6 | 5
O=C(N/N=C/c1ccc2c(c1)OCO2)c1cc2ccccc2o1 | -3 | -2 | -10 | 4 | -1
CCN(CC)c1ccc2c(O)cc(=O)oc2c1 | 9 | 19 | 5 | -1 | 8
CCn1c(=S)sc2c(=O)n(CC(=O)Nc3ccc(Cl)cc3)c(C)nc21 | 10 | 16 | 14 | -18 | 20
C[C@H]1CN(S(=O)C(C)(C)C)[C@@H](CCO)/C1=C\CCO (some centres undefined) | x | x | x | -4 | x
Cc1[nH]n(-c2ccccc2)c(=O)c1/C=N/NC(=O)c1cccc(F)c1 | -7 | 10 | 68* | -35 | 19
CC(=O)Nc1ccc2c(c1)Cc1ccc(Cl)cc1-2 | x | x | x | -8 | x
COc1ccc(-c2nc(/C=C3\C(C)=Nc4ccccc43)c(O)o2)cc1 | 30 | 22 | 58* | -2 | 22
CCCn1nnnc1SCC(=O)NC1CCCC1 | -5 | -8 | 4 | -4 | -18
CC(C)(C)c1cc(-c2nc(N)nc(N)n2)c(O)c(C(C)(C)C)c1 | -38 | -100 | x | + | 30
O=C(NCc1nc(-c2ccc(C(F)(F)F)cc2)no1)Nc1ccc(F)cc1F | -5 | -6 | -4 | -1 | 1
CC(=O)c1c(C)[nH]c(C(=O)OCC(=O)Nc2nnc(-c3ccccc3)o2)c1C | 0 | 0 | x | -26 | -5
Cc1ccc(O)c(C(=O)CC(=O)c2ccc(Cl)cc2)c1 | x | x | 96* | -40 | x
COc1cccc(-c2nnc(NC(=O)c3ccc(S(=O)(=O)N4CCOCC4)cc3)o2)c1 | 22 | 15 | 88* | -3 | 15
C[C@H](CO)N1C[C@H](C)[C@@H](CN(C)S(=O)(=O)c2cn(C)cn2)Oc2ccc(NC(=O)C3CCCCC3)cc2C1=O | -4 | -2 | x | 7 | 1
N#Cc1nc(-c2ccccc2F)oc1NCc1ccccc1 | 36 | 47 | -1 | 23 | 4
COc1ccc(OCC(=O)Nc2ccc(S(=O)(=O)N(C)c3ccccc3)cc2)cc1 | 22 | 30 | 11 | -6 | 22
CC(C)=CCc1cc([C@@H]2COc3c(ccc4c3C=CC(C)(C)O4)C2)c(O)cc1O | 27 | 43 | 105* | 105* | 26
N[C@@H](Cc1cc(I)c(Oc2ccc(O)c(I)c2)c(I)c1)C(=O)O | 20 | 31 | 62*! | -11 | 11
O=C(CCl)N(c1ccccc1)c1c[nH]c2ccccc12 | 23 | 24 | -2 | -12 | 20
COc1ccc(-c2c/c(=N\c3nc(-c4ccccc4)c(C)s3)c3ccccc3o2)cc1O | 11 | 15 | 59* | -18 | 7
COC(=O)c1c(C)[nH]c(C(=O)OCC(=O)c2c(N)n(CC(C)C)c(=O)n(C)c2=O)c1C | 11 | 9 | x | 30 | 4
CN(C)CCNc1ncnc2oc(-c3ccccc3)c(-c3ccccc3)c12 | 19 | -6 | 5 | 11 | 14
CCCCCn1c(N2CCC(Cc3ccccc3)CC2)nc2c1c(=O)[nH]c(=O)n2C | 12 | 26 | 93* | -99 | -92

From PubChem
